# FBA Mtb inh – inhibitors of M. tuberculosis fructose-bisphosphate aldolase | P9WQA3 | purified M. tuberculosis FBA, fluorescence read-out | inhibition, % at 1 µM | 360,000 tested, 2.3% active | AID 588726; in the data active means inhibition above about 27%;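 further: 0% = vehicle and 100% = reference inhibitor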
# Target sequence (P9WQA3 whole entry, looked up): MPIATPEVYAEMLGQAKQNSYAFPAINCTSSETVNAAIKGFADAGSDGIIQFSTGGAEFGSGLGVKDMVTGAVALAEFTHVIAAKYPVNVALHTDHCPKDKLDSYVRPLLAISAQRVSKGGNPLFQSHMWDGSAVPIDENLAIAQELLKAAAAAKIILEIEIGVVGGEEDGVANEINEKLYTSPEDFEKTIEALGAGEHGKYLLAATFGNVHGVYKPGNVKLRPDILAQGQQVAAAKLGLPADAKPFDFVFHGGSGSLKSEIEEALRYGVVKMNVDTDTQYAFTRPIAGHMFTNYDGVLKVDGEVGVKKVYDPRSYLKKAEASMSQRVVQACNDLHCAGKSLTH
# GDH-TPI inh – GDH-TPI coupled enzyme inhibition counter-screen; inhibition, % at 4.8 µM; AID 588335; 360,000 tested, 1.2% active; GDH-TPI coupled enzyme counterscreen, NADH absorbance; in the data active means inhibition above about 30%;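 further: 0% = DMSO wells and 100% = wells lacking the enzyme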
# SARS 3CLpro inh – SARS-CoV 3CLpro protease inhibition; P0C6X7; recombinant SARS-CoV 3CLpro, quenched FRET peptide cleavage; inhibition, % at 6 µM; 290,000 tested, 0.14% active; in the data active means inhibition above about 12%
# BioA inh – inhibitors of Mycobacterium tuberculosis BioA enzyme. purified M. tuberculosis BioA enzyme, plate reader. inhibition, % at 9.99 µM. 360,000 tested, 0.096% active. AID 602481; in the data active means inhibition above about 40%; inconclusive means no clear call, values can overlap the other calls
# FadD28 binding – M. tuberculosis FadD28 bisubstrate binding inhibition. 360,000 tested, 0.22% active. inhibition, % at 12.5 µM. FadD28 bisubstrate probe binding, fluorescence polarization; in the data active means inhibition above about 8.5%, passing the limit was not always enough; inconclusive means no clear call, values can overlap the other calls
# Numbers without * were called inactive; u = inconclusive; x = not tested or not shown; + = active, no number. An excerpt weighted towards active compounds, which were near 3.1% of everything screened.
SMILES,FBA Mtb inh,GDH-TPI inh,SARS 3CLpro inh,BioA inh,FadD28 binding
C#CCOCCOCCOCCNc1nc(N2CCN(C(=O)CCCCCCCCCCNC(=O)[C@@H](CCSC)n3cc(CCO)nn3)CC2)nc(N2CCN(C(=O)CCCCCCCCCCNC(=O)[C@H](CCCN=C(N)N)n3cc(C[C@@H](C)CC)nn3)CC2)n1,0.6,10.0,x,-0.9,11.5*
Cc1nc(C)c(C(=O)Nc2cccc(F)c2)s1,4.5,7.8,-1.5,47.1*,-1.2
N#CC1=C(N)C2=C(N3CCCCC3)CCCC2C1(C#N)C#N (stereo not given),-2.6,14.6,-8.2,1.6,45.5*
C[C@H]1CN([C@@H](C)CO)C(=O)Cc2cc(NC(=O)Nc3cccc4ccccc34)ccc2O[C@H]1CN(C)C(=O)Nc1ccc2c(c1)OCO2,x,x,x,-2.2,x
Cc1noc(C)c1NC(=O)N(C)C[C@@H]1Oc2ccc(NC(=O)C3CCCCC3)cc2C(=O)N([C@H](C)CO)C[C@H]1C,x,x,x,-0.7,x
C[C@@H]1CN([C@@H](C)CO)C(=O)c2cc(NS(=O)(=O)c3ccc(F)cc3)ccc2O[C@@H]1CN(C)C,x,x,x,-4.8,x
COc1ccc(CN(C)C[C@@H]2Oc3ccc(NC(=O)Nc4ccc(F)cc4)cc3CC(=O)N([C@@H](C)CO)C[C@@H]2C)cc1,x,x,x,-1.0,x
COc1ccc(-c2cn3nc(SCC(=O)NCC4CCCO4)ccc3n2)cc1 (stereo not given),128.2*,24.1,3.1,0.5,-2.6
C=CCNc1oc(-c2cccs2)nc1C#N,+,28.2,-0.6,1.3,-1.2
O=C(N/N=C/c1cccnc1)c1cc2c(ccc3ccccc32)o1,7.5,32.0*,-4.8,-0.1,-4.9
CCOC(=O)c1cc2c(=O)n3cccc(C)c3nc2n(Cc2cccnc2)c1=N,x,x,-1.4,x,x
O=C(Cc1ccc([N+](=O)[O-])cc1)c1ccc(O)cc1O,1.5,50.6*,0.6,0.5,1.3
COCCNC(=O)/C(C#N)=C/c1c(N2CCCCCC2)nc2c(C)cccn2c1=O,4.8,1.3,-0.7,2.3,0.1
CCN(CC)c1ccc(/C=N/n2c(-c3ccccc3Br)n[nH]c2=S)cc1,3.5,37.5*,-1.1,-0.4,-1.8
COc1cc(NC(=O)Cc2ccccc2)c(C(=O)O)cc1OC,-1.0,-0.3,2.2,x,-3.2
CC(=O)NC1C(=O)N(CCN2CCOCC2)c2ccc(C)cc21 (stereo not given),0.2,-2.2,53.7*,x,-2.3
CCC(C)Nc1nc(N)c([N+](=O)[O-])c(Nc2ccccc2OC)n1 (stereo not given),1.7,39.3*,9.8,-1.5,-2.4
Cc1cc(=O)oc2c(CN3CC(C)OC(C)C3)c(O)c(Cl)cc12 (stereo not given),+,-2.9,1.9,x,-2.2
Cn1c(=O)c(Cc2ccccc2)c(O)c2ccccc21,26.1,8.8,4.2,-2.2,0.5
CCCC(=O)Nc1ccc(-c2cn3cccnc3n2)cc1,+,18.4,-1.5,x,-2.9
COc1ccc2c(c1OC)C(=O)N1N=C(c3ccccc3)CC21 (stereo not given),-2.0,20.4,3.5,-0.9,-2.0
O=C(O)C1CCN(C(=O)CCN2C(=O)S/C(=C\c3ccccc3)C2=O)CC1,-1.7,34.9*,-1.4,1.3,0.3
CCNC(=S)N/N=C/c1ccco1,2.1,18.6,2.9,0.7,0.7
COc1ccc(/C=N/NC(=O)C(=O)NCc2cccnc2)cc1OC,3.6,28.5,2.2,x,-2.0
CCNc1cc2oc(=O)c(CN3CCOCC3)c(C)c2cc1C,+,20.5,2.4,-0.8,-4.2
SMILES,FBA Mtb inh,GDH-TPI inh,SARS 3CLpro inh,BioA inh,FadD28 binding
Cn1c(=O)c2[nH]c(C=Cc3ccc4c(c3)OCO4)nc2n(C)c1=O,5.7,31.0*,x,x,-1.9
CN(C)c1oc(/C=C/c2ccccc2)nc1C#N,x,24.1,0.9,x,-3.5
Cc1ccccc1/C=C/c1nc2ccccc2c(=O)[nH]1,-3.7,33.5*,4.2,x,-3.6
O=[N+]([O-])c1ccc(/C=N/Nc2ccccn2)cc1,-2.9,13.2,0.1,-2.7,-1.1
CC1(C)Cc2ccccc2-c2nc(NCCO)n(-c3ccccc3)c(=O)c21,173.3*,18.2,-1.5,0.5,0.2
Clc1ccccc1-c1nc2ccccc2[nH]1,2.1,7.6,0.8,-1.0,-5.4
CC1=C(C#N)C(c2cccnc2)C2=C(CC(C)(C)CC2=O)N1 (stereo not given),15.1,-2.1,-6.3,17.4,-0.6
COc1ccc(-c2oc3cccnc3c2C#CCO)cc1,+,31.9*,-3.5,0.1,-2.2
CC(C)Cc1nc2oc3c(Cl)ncnc3c2c2c1CCCC2,-2.3,0.8,2.2,2.5,-3.0
COc1ccccc1CCn1c(N)c(C#N)c2nc3ccccc3nc21,+,26.7,-0.5,-1.0,-5.5
C/C(=N\NC(=O)c1cccc(C)c1)c1ccc(N2CCOCC2)cc1,4.4,34.0*,-0.1,-0.8,-0.8
Cc1cc(C)c2c(n1)nn1c(N3CCN(Cc4ccccc4)CC3)cc(C)nc21,113.6*,20.4,x,1.3,-2.7
Cc1cc(C)nc(N/N=C/C2=C(N3CCOCC3)C(=C/c3ccccc3)/CC2)n1,-0.3,31.8*,3.6,0.0,-1.0
O=C(C[C@H]1CC[C@@H]2[C@H](COC[C@@H](O)CN2Cc2cc(F)cc(F)c2)O1)NC1CCCC1,x,x,x,2.3,x
Cc1ccc(-c2cnc3c(c2)C(=O)N([C@@H](C)CO)C[C@@H](C)[C@H](CN(C)CC2CCCCC2)O3)cc1,x,x,x,0.9,x
CN(C)/C=C/C(=O)c1ccc(Oc2ccccc2)cc1,7.3,22.0,0.1,-1.2,-2.0
C[C@H]1CN([C@@H](C)CO)S(=O)(=O)c2ccc(-c3ccc(F)cc3)cc2O[C@H]1CN(C)C(=O)C1CC1,x,x,x,5.1,x
O=C(NN1C(=O)/C(=C/c2ccc(O)c([N+](=O)[O-])c2)SC1=S)c1ccccc1Cl,-21.4,5.0,-2.5,x,20.7*
CN(C)c1ccc(C=Nc2cnn(C)c2C(N)=O)cc1,-1.8,35.4*,-1.2,0.7,-0.8
O=C(Nc1ccccc1[N+](=O)[O-])c1cc2ccccc2nc1Cl,0.2,-5.0,-3.5,-4.2,-3.3
O=C(O)c1ccc(N2C(=O)c3cccc4cccc(c34)C2=O)cc1,10.6,38.1*,6.9,11.2,0.6
O=C(O)c1ccc(N=Nc2c(O)[nH]c3ccccc23)cc1,-5.0,35.0*,0.4,-1.0,1.2
C[C@H](CO)N1C[C@H](C)[C@H](CN(C)S(=O)(=O)c2cn(C)cn2)Oc2ccc(NC(=O)CCC(F)(F)F)cc2CC1=O,x,x,x,-0.9,x
O=C(O)c1ccccc1-c1ccc(C=c2sc3nc4cc(Br)cnc4n3c2=O)o1,-3.3,21.3,x,-2.1,12.6*
COc1cc2c(cc1OC)-c1cc(OCc3ccccc3Cl)nc(=O)n1CC2,99.4*,28.7,-7.2,-0.3,0.1
O=C(N[C@H]1CC[C@@H](CCNS(=O)(=O)Cc2ccccc2)O[C@@H]1CO)c1ccc2c(c1)OCO2,x,x,x,1.1,x
Cc1cc(=O)n2ccccc2c1C#N,+,24.9,0.0,2.2,-0.7
CO[C@H]1CN(C)C(=O)c2ccc(NS(C)(=O)=O)cc2OC[C@@H](C)N(C)C[C@@H]1C,x,x,x,-1.3,x
C[C@@H]1CN([C@@H](C)CO)C(=O)c2cccc(NC(=O)c3ccc(-c4nccs4)cc3)c2O[C@@H]1CN(C)C(=O)Nc1ccc2c(c1)OCO2,x,x,x,0.1,x
COc1ccc(C(C#N)N2CCCCC2)cc1OC (stereo not given),-0.3,2.8,2.6,-1.0,-0.2
